Active and inactive are the calls of the source. Unless noted, how the calls were made is not given here.
Tests used:
[1] = resazurin metabolic signal in HepG2 cells – cell-based, resazurin fluorescence, 24 h, PK04 Diversity Set, profiling panel (AID 1172); conditions: HepG2 viability, higher = more signal; further: test concentration not given here
[2] = budding yeast growth changes without added modifier – OD600, strain BY4716, 24 h, basal condition, primary screen (AID 1173); conditions: S. cerevisiae BY4716 growth, OD600, 24 h; higher = more signal, called active from +8 up or from −8 down
[3] = viability profiling in MM1S myeloma cells – cell-based, resazurin fluorescence, basal, 24 h, PK04 Diversity Set, profiling panel (AID 1174); conditions: higher = more signal, called active from +8 up or from −8 down;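 further: MM1S multiple myeloma cell line; test concentration not given here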
[4] = target: Dihydroorotate dehydrogenase (quinone), mitochondrial (Plasmodium falciparum (isolate 3D7)) (UniProt Q08210); assay: inhibition of P. falciparum DHODH – biochemical, C-terminal His tag, absorbance 600 nm, primary screen (AID 1175); conditions: PfDHODH enzyme, DCIP absorbance 600 nm; higher = more signal, called active from +8 up or from −8 down;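 further: recombinant parasite enzyme with a five histidine tag at its C terminus; test concentration not given here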
Sequence of Dihydroorotate dehydrogenase (quinone), mitochondrial (Plasmodium falciparum (isolate 3D7)) (Q08210 whole entry, looked up): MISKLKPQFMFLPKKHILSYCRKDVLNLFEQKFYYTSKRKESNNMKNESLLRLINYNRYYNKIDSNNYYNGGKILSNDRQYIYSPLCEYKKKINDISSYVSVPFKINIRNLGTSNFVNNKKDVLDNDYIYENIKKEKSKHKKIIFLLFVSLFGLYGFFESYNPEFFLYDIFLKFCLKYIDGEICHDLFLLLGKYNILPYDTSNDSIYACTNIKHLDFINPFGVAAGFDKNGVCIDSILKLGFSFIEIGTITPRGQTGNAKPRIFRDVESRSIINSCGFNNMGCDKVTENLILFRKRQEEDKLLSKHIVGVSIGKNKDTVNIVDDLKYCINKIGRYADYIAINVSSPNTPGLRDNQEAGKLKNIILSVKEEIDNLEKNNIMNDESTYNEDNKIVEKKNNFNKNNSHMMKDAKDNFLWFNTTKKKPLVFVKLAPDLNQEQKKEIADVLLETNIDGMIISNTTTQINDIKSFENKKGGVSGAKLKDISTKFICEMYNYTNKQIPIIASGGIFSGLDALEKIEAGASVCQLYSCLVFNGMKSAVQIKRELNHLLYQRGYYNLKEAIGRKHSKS

[5] = inhibition of PAO1 biofilm formation – strain PAO1, LB-PBS medium, absorbance 600 nm, primary screen (AID 1176); further: test concentration not given here; conditions: P. aeruginosa PAO1 growth/biofilm, A600, 12 h; higher = more signal
[6] = growth modulation of vineyard yeast isolate – strain RM11-1a, OD600, basal, 24 h, primary screen (AID 1177);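 further: cultures grown under basal conditions with no added stressor; test concentration not given here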; conditions: S. cerevisiae RM11-1a growth, OD600, 24 h; higher = more signal, called active from +8 up or from −8 down
[7] = growth of efflux-deficient E. coli DRC39 – strain DRC39, OD650, 24 h, E. coli filamentation inducers, primary screen (AID 1178);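 further: growth measured as culture turbidity by optical density at 650 nm; test concentration not given here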; conditions: E. coli DRC39 acrAB, higher = more signal, called active from +8 up or from −8 down
[8] = growth of efflux-deficient E. coli DRC39 – strain DRC39, OD650, 48 h, E. coli filamentation inducers, primary screen (AID 1179);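 further: screen aims at cell division blockers that make cells filament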; conditions: E. coli DRC39 delta-acrAB growth, higher = more signal, called active from +8 up or from −8 down
[9] = viability profiling in RPMI8226 myeloma cells – cell-based, resazurin fluorescence, basal, 24 h, PK04 Diversity Set, profiling panel (AID 1180); conditions: higher = more signal;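 further: RPMI8826 multiple myeloma cell line at 5000 cells per well; test concentration not given here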
[10] = target: E3 ubiquitin-protein ligase XIAP (Homo sapiens) (UniProt P98170); assay: small molecules binding XIAP protein – biophysical, small-molecule microarray, fluorescence 635 nm, primary screen (AID 1181); conditions: higher = more signal;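 further: score merges 667 nm emission and signal to noise over triplicate slides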
Sequence of E3 ubiquitin-protein ligase XIAP (Homo sapiens) (P98170 whole entry, looked up): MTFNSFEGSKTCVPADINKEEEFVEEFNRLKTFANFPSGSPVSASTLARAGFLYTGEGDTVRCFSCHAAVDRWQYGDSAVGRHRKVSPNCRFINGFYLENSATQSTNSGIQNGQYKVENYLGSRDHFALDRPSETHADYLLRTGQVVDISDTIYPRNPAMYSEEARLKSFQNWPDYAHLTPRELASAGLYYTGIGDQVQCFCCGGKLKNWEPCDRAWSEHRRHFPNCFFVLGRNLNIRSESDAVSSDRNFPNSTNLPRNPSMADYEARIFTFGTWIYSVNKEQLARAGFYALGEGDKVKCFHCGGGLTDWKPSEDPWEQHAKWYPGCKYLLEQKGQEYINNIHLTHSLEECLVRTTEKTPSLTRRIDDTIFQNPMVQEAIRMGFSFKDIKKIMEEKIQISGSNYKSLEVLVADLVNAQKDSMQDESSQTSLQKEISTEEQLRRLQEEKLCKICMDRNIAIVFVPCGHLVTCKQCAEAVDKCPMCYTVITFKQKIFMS

Structure (SMILES) | z-score [1] | z-score [2] | z-score [3] | composite z-score [4] | z-score [5] | z-score [6] | z-score [7] | z-score [8] | z-score [9] | composite z-score [10]
C=C(/C(=C/C[C@H](OC(C)=O)c1ccc(OCCO)cc1)c1cc(C(=O)OC)ccc1OC)C(C)C | 1.5 | -0.962 (inactive) | 0.012 (inactive) | -0.858 (inactive) | 0.613 (inactive) | -0.0571 (inactive) | 0.483 (inactive) | 0.232 (inactive) | 0.0628 | -0.307
COCCCNC(=O)[C@@]1(Sc2ccc(C)cc2)CC(=O)N(Cc2ccccc2Cl)[C@@H]1c1ccc(CO)cc1 | 0.683 | -0.209 (inactive) | 0.306 (inactive) | -1.08 (inactive) | 0.366 (inactive) | -0.964 (inactive) | 1.08 (inactive) | 0.709 (inactive) | 0.761 | 0.145
COC(=O)[C@@]1(CCC(=O)OC(C)(C)C)N=C(c2ccc(OCCCO)cc2)O[C@H]1c1ccccc1 | -0.291 | -0.814 (inactive) | -1.34 (inactive) | 1.27 (inactive) | 0.618 (inactive) | 1.47 (inactive) | -3.29 (inactive) | -0.735 (inactive) | -0.808 | -0.0095
CN(C)C(=O)[C@]1(Cc2ccccc2)N=C(c2ccc(OCCCO)cc2)O[C@@H]1c1ccccc1N=[N+]=[N-] | -0.274 | -1.43 (inactive) | -2.64 (inactive) | 0.9 (inactive) | -0.0837 (inactive) | 1.29 (inactive) | 0.349 (inactive) | 0.908 (inactive) | -2.58 | 0.237
CC(C)C(=C=CC[C@H](O)c1ccc(CO)o1)CCO | -0.0202 | -1.56 (inactive) | -0.159 (inactive) | -2.12 (inactive) | 0.0356 (inactive) | -0.132 (inactive) | -0.706 (inactive) | -0.741 (inactive) | 0.152 | 0.102
C=CC[C@]1(C(=O)N2CCOCC2)N=C(c2ccc(OCCCO)cc2)O[C@H]1c1ccccc1N=[N+]=[N-] | 0.101 | -1.01 (inactive) | -0.454 (inactive) | 0.846 (inactive) | -0.167 (inactive) | 0.275 (inactive) | 1.31 (inactive) | 0.844 (inactive) | -0.266 | 0.179
NC(=O)[C@@H]1[C@H]2C(=O)O[C@H](c3ccccc3)[C@H](c3ccccc3)N2[C@H](c2ccc(O)cc2)[C@@]12C(=O)Nc1ccc(C#CC3=CCCCC3)cc12 | -0.712 | 0.761 (inactive) | -7.46 (inactive) | 1.68 (inactive) | 0.802 (inactive) | 2.07 (inactive) | -0.488 (inactive) | -0.705 (inactive) | -6.39 | -0.0696
O=C1C2C=CC(C(O)C=Cc3ccc([N+](=O)[O-])cc3)N(Nc3ccccc3F)C2C(=O)N1c1ccccc1 (stereo not given) | -0.964 | 2.18 (inactive) | -0.747 (inactive) | 1.06 (inactive) | 1.58 (inactive) | 1.6 (inactive) | -0.388 (inactive) | -0.138 (inactive) | -0.381 | 0.0101
O=C1C2C=CC(C(O)C=Cc3ccc([N+](=O)[O-])cc3)N(n3cnnc3)C2C(=O)N1Cc1ccccc1 (stereo not given) | 0.178 | -0.586 (inactive) | -0.519 (inactive) | 0.607 (inactive) | 0.601 (inactive) | -0.155 (inactive) | -0.866 (inactive) | -0.721 (inactive) | -0.647 | -0.236
C=CC[C@@]1(C(=O)N2CCCCC2)N=C(c2ccc(OCCCO)cc2)O[C@@H]1c1ccccc1N=[N+]=[N-] | -0.355 | -1.02 (inactive) | -1.62 (inactive) | 0.479 (inactive) | 0.302 (inactive) | 0.597 (inactive) | 0.985 (inactive) | -0.682 (inactive) | -0.963 | 0.13
Cc1ccc([C@H]2C(C(=O)O)=CCN2S(=O)(=O)c2ccc(C)cc2)cc1 | -0.585 | 0.292 (inactive) | -0.81 (inactive) | -0.381 (inactive) | -0.088 (inactive) | -0.114 (inactive) | -0.429 (inactive) | -0.392 (inactive) | -0.325 | 0.296
CN(C)CCCC[C@@H]1NC(=O)[C@H]2C[C@@H](C(=O)NCCCCCN)[C@@H](c3cccc(OCCO)c3)N2C1=O | 0.306 | -0.7 (inactive) | 0.606 (inactive) | -0.997 (inactive) | 0.118 (inactive) | -0.629 (inactive) | 0.139 (inactive) | -0.386 (inactive) | 0.932 | 0.0101
O=C1OCC=C[C@H]2OC34C=CCN(CCN5CCOCC5)C(=O)[C@H]3N(CCO)C(=O)[C@@H]4[C@@H]12 (stereo not given in full) | 0.226 | -0.0819 (inactive) | -0.176 (inactive) | -0.424 (inactive) | -0.608 (inactive) | -0.31 (inactive) | -0.533 (inactive) | -0.385 (inactive) | -0.386 | -0.28
C=CC1c2cc(O)c(OC)cc2CCN1Cc1cccc(OC(F)(F)F)c1 (stereo not given) | 0.125 | -16.7 (active) | -4.17 (inactive) | -5.06 (inactive) | 0.0898 (inactive) | -13.7 (active) | 1.2 (inactive) | 0.738 (inactive) | -2.3 | 0.0304
C=CCNC(=O)[C@H]1[C@@H]2C(=O)O[C@@H](c3ccccc3)[C@@H](c3ccccc3)N2[C@@H](c2ccc(O)cc2)[C@]12C(=O)Nc1ccc(C#CCCO)cc12 | 1.13 | 0.189 (inactive) | 1.16 (inactive) | 0.0992 (inactive) | -0.42 (inactive) | 0.957 (inactive) | 0.516 (inactive) | 0.567 (inactive) | 1.08 | -0.198
OCC1C=C(/C=C/c2ccccc2)CN1Cc1ccccc1Br (stereo not given) | 0.233 | -9.92 (active) | -0.813 (inactive) | -0.0313 (inactive) | -0.0461 (inactive) | -0.877 (inactive) | 1.79 (inactive) | 0.183 (inactive) | -0.589 | -0.122
NC(=O)NCC#Cc1ccc2c(c1)[C@]1(C(=O)N2)[C@H](C(=O)O)[C@H]2C(=O)O[C@H](c3ccccc3)[C@H](c3ccccc3)N2[C@@H]1c1ccc(O)cc1 | 0.891 | -0.0841 (inactive) | 0.587 (inactive) | -1.63 (inactive) | 0.393 (inactive) | 0.0591 (inactive) | -0.131 (inactive) | -0.0796 (inactive) | 0.902 | 0.0043
CC(=O)Nc1cc(Br)ccc1C(=O)NCc1ccccc1 | 0.184 | -8.91 (active) | -0.292 (inactive) | 0.663 (inactive) | -0.131 (inactive) | -0.294 (inactive) | 0.0344 (inactive) | -0.785 (inactive) | -0.108 | -0.157
CCCC[C@H]1C[C@@H]1[C@@H]1N(P(=O)(c2ccccc2)c2ccccc2)C[C@@](O)(c2ccccc2)CC12CC2 | 2.63 | -0.763 (inactive) | 1.07 (inactive) | -0.244 (inactive) | 0.122 (inactive) | 0.781 (inactive) | -0.446 (inactive) | -0.412 (inactive) | -1.79 | 0.0447
O=C1OCCC=C[C@H]2OC34C=CCN(CCN5CCOCC5)C(=O)[C@H]3N(CCCCCO)C(=O)[C@@H]4C12 (stereo not given in full) | -0.123 | -0.987 (inactive) | 0.673 (inactive) | 0.233 (inactive) | -0.484 (inactive) | -0.112 (inactive) | 0.298 (inactive) | 0.732 (inactive) | 0.571 | -0.0144
COc1ccc([Si](C)(C)[C@@H]2[C@@H](CC(=O)N3Cc4ccccc4C[C@H]3CO)O[C@]3(C(=O)N(Cc4cccc(N5CCC5=O)c4)c4ccccc43)[C@H]2C)cc1 | -0.0715 | 0.984 (inactive) | -0.922 (inactive) | -3.46 (inactive) | 2.04 (inactive) | 1.38 (inactive) | 0.249 (inactive) | -0.0051 (inactive) | -0.828 | 0.0819
COc1ccc([Si](C)(C)[C@@H]2[C@@H](CCn3cc([C@H](O)c4ccccc4)nn3)O[C@]3(C(=O)N(Cc4cccc(N5CCC5=O)c4)c4ccccc43)[C@H]2C)cc1 | 0.736 | -0.0294 (inactive) | -0.939 (inactive) | 0.219 (inactive) | 2.05 (inactive) | 1.01 (inactive) | 0.603 (inactive) | 0.127 (inactive) | 0.123 | 0.0345
CCOC(=O)C[C@H]1[C@H](OC(=O)c2cc3ccccc3oc2=O)[C@@H](NC(=O)CC(C)C)c2cc(OCCCO)ccc2N1C(=O)c1ccccc1 | -0.683 | -1.9 (inactive) | 0.338 (inactive) | -2.94 (inactive) | -1.39 (inactive) | -0.544 (inactive) | 1.94 (inactive) | 1.08 (inactive) | -0.0988 | -0.117

Source: PubChem BioAssay
